Laboratory results as given in PubChem BioAssay (NCI).
This is part of a sample that, as a whole, favours compounds with a hit. Of some 83,000 tested, about 20% had one in any assay.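 Step 1: grow cells in 96-well plates. Step 2: add test compound at a single concentration. Step 3: incubate 48 h. Step 4: record percent growth.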 A number with no mark means an inactive call. Activity calls are given as the source filed them. Rule for the calls: active = growth percent below 10; inactive = the rest.

How the values were obtained:
Assay in all cases: NCI-60 one-dose screen, 48 h (100 = growth as untreated, 0 = no growth, -100 = all killed)
Conditions in all cases: 10 µM unless noted
[1] = system: NCI-H23 lung
[2] = system: NCI-H226 lung
[3] = system: NCI-H322M lung
[4] = system: HOP-62 NSCLC
[5] = system: NCI-H460 lung
[6] = system: NCI-H522 lung
[7] = system: A549/ATCC NSCLC
[8] = system: 786-0 renal
[9] = system: COLO 205 colon
[10] = system: DU-145 prostate
[11] = system: K-562 leukemia
[12] = system: MALME-3M melanoma
[13] = system: MDA-MB-231 breast
[14] = system: RXF 393 renal
[15] = system: SF-268 CNS
[16] = system: SF-295 CNS
[17] = system: SF-539 CNS
[18] = system: UACC-257 melanoma
[19] = system: M14 melanoma

## CCCCCCCCCCCCCCCC1=NCCN1
[1]
  growth: 72.5%
[2]
  growth: 80.6%
[3]
  growth: 76.6%
[4]
  growth: 55.3%
[5]
  growth: 32.5%
[6]
  growth: 74%
[7]
  growth: -15.4% (active)
[8]
  growth: 78.8%
[9]
  growth: -70.8% (active)
[10]
  growth: 72.6%
[11]
  growth: 3.78% (active)
[12]
  growth: 103%
[13]
  growth: 30.6%
[14]
  growth: 60.6%
[15]
  growth: 71.3%
[16]
  growth: 90.9%
[17]
  growth: 72.5%
[18]
  growth: 99.9%
[19]
  growth: 72.3%

## C=C(C)[C@@H]1CC[C@]2(C(=O)NS(=O)(=O)c3ccccc3)CC[C@]3(C)[C@H](CC[C@@H]4[C@@]5(C)CC[C@H](OC(=O)NS(=O)(=O)c6ccccc6)C(C)(C)[C@@H]5CC[C@]43C)[C@@H]12
[1]
  growth: -9.55% (active)
[2]
  growth: 30.9%
[3]
  growth: 34.1%
[4]
  growth: -13.4% (active)
[5]
  growth: -53.8% (active)
[6]
  growth: 16.7%
[7]
  growth: 18.3%
[8]
  growth: -43.5% (active)
[9]
  growth: 31.8%
[10]
  growth: 43.3%
[12]
  growth: 11.3%
[13]
  growth: 39.7%
[14]
  growth: -25.9% (active)
[15]
  growth: 41.4%
[16]
  growth: 1.73% (active)
[17]
  growth: -34.3% (active)
[18]
  growth: 27.8%
[19]
  growth: 12.8%

## CCc1c(C)c2ccc(O)c(-c3cc(-c4ccccc4)c(C#N)c(=O)[nH]3)c2oc1=O
[1]
  growth: 89%
[2]
  growth: 83.8%
[3]
  growth: 95%
[4]
  growth: 89.4%
[5]
  growth: 112%
[6]
  growth: 109%
[7]
  growth: 90%
[8]
  growth: 105%
[9]
  growth: 115%
[10]
  growth: 96.7%
[12]
  growth: 107%
[13]
  growth: 72.6%
[14]
  growth: 99.2%
[15]
  growth: 108%
[16]
  growth: 97.4%
[17]
  growth: 113%
[18]
  growth: 123%
[19]
  growth: 102%

## Cc1ccc2c(C)c3c(ccc4ccccc43)c[n+]2c1
[1]
  growth: 53.8%
[2]
  growth: 83.7%
[3]
  growth: 86.5%
[4]
  growth: 45.7%
[5]
  growth: 74.3%
[6]
  growth: 74.2%
[7]
  growth: 41.7%
[8]
  growth: 70.3%
[9]
  growth: 91.5%
[10]
  growth: 85%
[12]
  growth: -8.06% (active)
[13]
  growth: 72.7%
[14]
  growth: 104%
[15]
  growth: 31.5%
[16]
  growth: 36.4%
[17]
  growth: 72.8%
[18]
  growth: 69.2%
[19]
  growth: 89%

## COc1ccc(-c2cnnn2-c2nonc2-n2cccc2)cc1
[1]
  growth: 3.55% (active)
[2]
  growth: 23.6%
[3]
  growth: 49.6%
[4]
  growth: 27.2%
[5]
  growth: 7.52% (active)
[6]
  growth: -4.72% (active)
[7]
  growth: 26%
[8]
  growth: 36.6%
[9]
  growth: -43.1% (active)
[10]
  growth: 9.22% (active)
[12]
  growth: 47.8%
[13]
  growth: 33.5%
[14]
  growth: -18.3% (active)
[15]
  growth: 35.1%
[16]
  growth: -17.2% (active)
[17]
  growth: -13.9% (active)
[18]
  growth: 65.6%
[19]
  growth: -2.06% (active)

## CC(C)(C)c1nn(-c2ccccc2)c2c1C(=O)CSC(c1ccc3c(c1)OCO3)N2 (stereo not given)
[1]
  growth: 99.8%
[2]
  growth: 104%
[3]
  growth: 88.8%
[4]
  growth: 88.6%
[5]
  growth: 106%
[6]
  growth: 89.7%
[7]
  growth: 112%
[8]
  growth: 88.7%
[9]
  growth: 113%
[10]
  growth: 104%
[12]
  growth: 92%
[13]
  growth: 98.6%
[14]
  growth: 114%
[15]
  growth: 92.5%
[16]
  growth: 91.4%
[17]
  growth: 101%
[18]
  growth: 130%

## O=C1Nc2ccc(Br)cc2/C1=N/c1nc(-c2ccccc2)cs1
[1]
  growth: 92.4%
[2]
  growth: 75.7%
[3]
  growth: 88%
[4]
  growth: 53.8%
[5]
  growth: 90.9%
[6]
  growth: 71.4%
[7]
  growth: 80.3%
[8]
  growth: 85.2%
[9]
  growth: 94.7%
[10]
  growth: 89.3%
[11]
  growth: 82.4%
[12]
  growth: 101%
[13]
  growth: 77%
[14]
  growth: 91.7%
[15]
  growth: 79.5%
[16]
  growth: 102%
[17]
  growth: 98.6%
[18]
  growth: 78.2%
[19]
  growth: 87.5%

## CCN(CCC#N)c1ccccc1
[1]
  growth: 106%
[2]
  growth: 100%
[3]
  growth: 106%
[4]
  growth: 101%
[5]
  growth: 107%
[6]
  growth: 109%
[7]
  growth: 108%
[8]
  growth: 99.7%
[9]
  growth: 132%
[10]
  growth: 113%
[12]
  growth: 100%
[13]
  growth: 89.9%
[14]
  growth: 122%
[15]
  growth: 115%
[16]
  growth: 102%
[17]
  growth: 96.5%
[18]
  growth: 119%
[19]
  growth: 109%
